# CBFb RUNX1 block: inhibitors of human CBF-beta and RUNX1 interaction; Q01196+Q13951; AlphaScreen CBFb-His/RUNX1-biotin binding, biochemical; Potency, µM (titrated, usually from 59.8 µM), for the others: at the top dose activity, negative = inhibition, hits mostly inhibitors; 230,000 tested, under 10 active; further: % of control where 0% means no effect
#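 His-tagged CBF-beta and biotinylated RUNX1 (30 nM each) were premixed 20 min at room temperature, exposed to compound for 15 min, then given nickel-chelate and streptavidin AlphaScreen beads (50 ng each). After 90 min, AlphaScreen signal was read.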
# ALDH1A1 block: ALDH1A1 (human) enzyme inhibition. P00352. Purified ALDH1A1, NADH fluorescence, propionaldehyde substrate. Potency, µM (highest dose often 75.3 µM), for inactives: at the top dose activity, negative = inhibition, most hits filed as inhibitors. 220,000 tested, 7.3% active. AID 1030; active means well fitted inhibition curve with a large enough effect, not every such curve was filed as active; inconclusive means small, poorly fitted or top-dose-only effect, or another doubt; inactive means no such curve, though single readings can be large or run the other way;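 further: potency means the concentration at half of the fitted maximal effect; plate controls were no enzyme wells and a reference inhibitor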
# Target sequence (P00352 whole entry, looked up): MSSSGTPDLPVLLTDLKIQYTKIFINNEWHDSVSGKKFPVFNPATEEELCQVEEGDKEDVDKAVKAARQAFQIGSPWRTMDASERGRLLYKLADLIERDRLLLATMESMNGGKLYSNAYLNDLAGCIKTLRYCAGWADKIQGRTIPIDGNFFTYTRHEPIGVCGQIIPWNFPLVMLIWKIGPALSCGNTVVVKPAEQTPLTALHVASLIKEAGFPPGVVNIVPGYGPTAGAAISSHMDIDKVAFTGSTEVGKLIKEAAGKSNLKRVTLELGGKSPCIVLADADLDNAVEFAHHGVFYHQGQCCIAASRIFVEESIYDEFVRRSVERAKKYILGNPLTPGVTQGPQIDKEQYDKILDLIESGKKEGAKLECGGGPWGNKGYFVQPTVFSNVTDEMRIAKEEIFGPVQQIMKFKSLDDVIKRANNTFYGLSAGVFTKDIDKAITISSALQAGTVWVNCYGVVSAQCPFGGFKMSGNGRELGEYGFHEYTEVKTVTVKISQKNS
# HTT ATP protect: protects HTT-Q103 PC12 cells, measured by ATP. PC12 HTT-Q103 induced, cytoprotection, ATP luminescence, 40 h. Potency, µM (doses to about 56.4 µM), for the others: cytoprotection (ATP increase), usual class: activators. 230,000 tested, 0.14% active; further: potency means the concentration at half of the fitted maximal effect; % of control where 0% means no effect; nearly all actives have a fitted effect of over 45% in size
#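 Stable PC12 Q103-GFP cells in serum-supplemented, phenol red-free DMEM; induction by tebufenozide at 100 nM final; compound dose series; cell viability quantified luminescently from ATP.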
# HPGD inh: inhibitors of human 15-hydroxyprostaglandin dehydrogenase (HPGD) | P15428 | purified HPGD, NADH fluorescence kinetic, PGE2 substrate | Potency, µM, inactives show at the top dose activity change, negative = inhibition, actives largely listed as inhibitors | 150,000 tested, 4.3% active | AID 894; active means well fitted inhibition curve with a large enough effect, not every such curve was filed as active; inconclusive means small, poorly fitted or top-dose-only effect, or another doubt; inactive means no such curve, though single readings can be large or run the other way; further: potency means the concentration at half of the fitted maximal effect; on the % scale 0 is the no-effect control and ±100 the full control effect
# Target sequence (P15428 whole entry, looked up): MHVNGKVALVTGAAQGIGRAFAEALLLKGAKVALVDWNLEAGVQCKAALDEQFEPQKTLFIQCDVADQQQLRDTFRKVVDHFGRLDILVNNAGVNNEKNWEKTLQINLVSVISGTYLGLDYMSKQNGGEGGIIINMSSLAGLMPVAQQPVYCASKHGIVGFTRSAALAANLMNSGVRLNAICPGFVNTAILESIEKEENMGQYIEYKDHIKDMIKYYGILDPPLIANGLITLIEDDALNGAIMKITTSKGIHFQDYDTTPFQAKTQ
#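 20 nM HPGD preincubated 15 min at room temperature with compound in 50 mM Tris-HCl pH 8, 0.01% Tween 20. Started with 1 mM NAD+ and 30 uM prostaglandin E2; NADH fluorescence (360/450 nm) read 5 times over 30-s intervals, last minus first.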
# PNC assembly inh: perinucleolar compartment assembly inhibition; PC3M PTB-GFP, PNC prevalence imaging, 16 h; hits give low values; activity change (PNC), negative = inhibition, % at 10 µM; 140,000 tested, 3.1% active; AID 2417;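 active means readout at or below -70, meaning at least 70% loss of cells showing the perinucleolar compartment, a nuclear body marking cancer cells; inconclusive means readout between -30 and a set limit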;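 further: plate controls were DMSO wells for no effect and camptothecin positive control wells for full effect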
#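 PC3M cells stably expressing PTB-GFP, 750–1000 cells/well, treated 16 h at 37 °C with compound (23 nl of library stock), in duplicate. After paraformaldehyde fixation and Hoechst stain, imaged at 20x; PNC prevalence scored by image analysis.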
# HTT aggregate: inhibitors of mutant huntingtin aggregate formation in PC12 cells; PC12 HttQ103-GFP aggregates, Acumen cytometry, 40 h; Potency, µM (titrated, usually from 46.1 µM), inactives show top-dose activity change, negative = inhibition, hits mostly inhibitors; 220,000 tested, 1.1% active; further: potency means the concentration at half of the fitted maximal effect; on the % scale 0 is the no-effect control and ±100 the full control effect; nearly all actives have a fitted effect of over 60% in size
#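 PC12 cells stably carrying ecdysone-inducible HTT exon 1 Q103–GFP were induced with tebufenozide (100 nM final) and treated with library compounds in titration. GFP aggregates in lysates were counted by laser scanning cytometry.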
# * hit, by the source's call; u = inconclusive; x = not tested or not shown; ! = not active in a repeat; [ ] = remark or other dose. The list is not random: actives were taken first. Their share in the collection is about 11%. Unless noted, the call rests on the fitted dose curve; in most records, active means well fitted curve in the direction sought with a large enough effect; inconclusive means small, poorly fitted or top-dose-only effect, or another doubt; inactive means no such curve, though single readings can be large; an effect the other way counts as inactive or inconclusive.
SMILES,CBFb RUNX1 block,ALDH1A1 block,HTT ATP protect,HPGD inh,PNC assembly inh,HTT aggregate
N#C/C(Cn1c[n+](NC(=O)Nc2ccccc2)cn1)=N/O,-4%,32µM*,-14%[0.074 µM],-8%,16,-1%
Cc1ccc([N+](=O)[O-])cc1N=Nc1c(-c2ccc([N+](=O)[O-])cc2)[nH]n(C(N)=S)c1=O,-9%,11µM*,x,x,x,23%
C/C(=N\NC(=O)c1cccc(N/N=C(\C)c2ccccc2)c1)c1ccccc1,1%,12µM*,1%[10 µM],u,u,-26%
Cn1c(O)c(N=NC(N)=S)c2ccccc21,x,x,-17%,x,x,0%
Cc1ccc(CNC(=O)[C@H](C)[C@H]2C[C@]2(C)[C@H](NC(=O)OCc2ccccc2)c2ccccc2)o1,-1%[2.36 µM],14µM*!,-5%,25µM*!,-13,4%
O=C(NCc1ccc(F)cc1)c1cnn2ccccc12,3%,u,-17%,3%,-84*,u
c1ccc(Cc2nn3c(C4COc5ccccc5O4)nnc3s2)cc1 (stereo not drawn),-4%,2µM*,-10%,8.9µM*,u,-22%
COc1ccc(OC)c2c(C)cc(N3CCN(C(=O)c4ccc(Cl)cc4)CC3)nc12,-5%,u,-34%,u,-1,-8%
Cc1ccc(C)c(CSCC(=O)NCc2cccs2)c1,-1%,0%,3.5µM*,x,x,7%
COc1ccc(Oc2ncc3nc(-c4ccc(OC)cc4)c(=O)n(C4CC4)c3n2)cc1,x,u,28%,x,x,x
Cn1cc(Br)c(C(=O)NC2C3CC4CC(C3)CC2C4)n1 (stereo not drawn),-2%,-1%,-4%[10 µM],16µM*,273,20%
CCNc1ccccc(C(=O)/C=C/c2ccc3c(c2)OCO3)c1=O,-20%,10µM*,5%,18µM*,-28,u
CN=C1N[C@H](c2ccccc2)N(c2ccccc2)S1,9%[21.7 µM],1.3µM*,-70%,13µM*,x,x
CCOC(=O)CCc1c(C)nc(SCC(=O)O)c(C#N)c1C,1%,25µM*,-11%,-22%,-14,8%
C[C@@H](c1ccccc1)N1C(=O)[C@H]2[C@H]3[C@H](O)[C@H](O)C/C(=N/NC(=O)OCc4ccccc4)[C@@H]3CC[C@@H]2C1=O,-9%[13.1 µM],-6%[13.5 µM],3%[10 µM],x,x,x
OCCNc1nc(N2CCCC2)nc(N2CCCC2)n1,1%,3%,14%[10 µM],-9%,1,-13%
CCOC(=O)C1CCN(C(=O)c2cccc(Cl)c2)CC1,12%,3%,13%,3%,17,-18%
CC(C)(C)OC(=O)N[C@@H](Cc1ccccc1)c1nnc(SCC(N)=O)o1,8%,x,15%[10 µM],x,x,6%[9.22 µM]
O=C(C1=NNC2C(=O)N(c3ccccc3)C(=O)C12)c1nc(Cl)ccc1Cl (stereo not drawn),9%,11%,x,-3%,u,5%
Cc1nnc(NC(=O)C2CCCO2)s1 (stereo not drawn),-3%,8.9µM*,11%[10 µM],13µM*,u,0%
Cc1cc(C)c(C#N)c(SCC2COc3ccccc3O2)n1 (stereo not drawn),4%,u,-14%,14µM*,-24,4%
c1cncc(CNc2ncncc2-c2ccc3c(c2)OCO3)c1,x,u,1%,u,x,x
Cn1c(=N)n(CC(=O)O)c2ccccc21,1%,7%,0%,-8%,22,5.6µM*
CCn1c(CNC(=O)Cc2ccc(OC)cc2)nnc1SCC(=O)c1ccc(Br)cc1,5%,u,-4%,-11%,-5,11%[9.22 µM]
CC(=O)/C=C1/C(=O)Nc2ccccc21,2%,3.2µM*,-102%,x,x,u
SMILES,CBFb RUNX1 block,ALDH1A1 block,HTT ATP protect,HPGD inh,PNC assembly inh,HTT aggregate
CCOC(=O)C1(CC2CCCCO2)CCN(Cc2nc(C(C)C)cs2)CC1 (stereo not drawn),5%,1%,12%[10 µM],x,x,5%[9.22 µM]
O=C(c1cc(C(F)(F)F)cc(C(F)(F)F)c1)N1CCC2(CCCN(Cc3ccccc3)C2)CC1,x,4%,-51%,-9%,x,x
NC(=O)c1c(NC(=O)C2CCCO2)sc2c1CCCC2 (stereo not drawn),2%,u,-11%[10 µM],8.9µM*,u,-17%
CCOc1ccc(S(=O)(=O)NCc2ccco2)c2ccccc12,-7%,14µM*,-10%,u,12,15%
N#CC1=C(N)SC2(CCCCC2)SC1c1ccccc1 (stereo not drawn),2%,25µM*,-7%,u,134,15%
CC(C)COc1ccc(C(=O)CCN2CCCCC2)cc1,9%,0.1µM*,-31%,-17%,-20,-8%
Cc1ccc(S(=O)(=O)C2(C(=O)N3CCN(C4CCCCC4)CC3)CC2)cc1,8%,-2%,-7%[10 µM],-4%,27,27%
CC(=O)NO,0%,-1%,-1%,-7%,x,-2%
O=C(O/N=C(\c1ccccc1)c1ccncc1)c1ccccc1Cl,-5%,u,-3%,x,x,19%
C=CCOC(=O)N[C@@H](c1ccccc1)[C@@H](C)[N+](=O)[O-],4%,9%,25%,-4%,x,x
Fc1ccc(Nc2ncnc3ccc(-c4ccoc4)cc23)cc1,x,u,-14%,x,x,x
CCOC(=O)c1cc(-c2ccc(F)cc2)n(CC(=O)Nc2nccs2)c1C,x,x,-9%,x,x,x
COc1ccc(C2=CC3=C(Br)C(=O)C(C)(OC(=O)c4cnc5ccccc5n4)C(=O)C3=CO2)cc1 (stereo not drawn),0%,6%,u,-16%,x,x
O=C(NCc1ccc2c(c1)OCO2)C1CCCN(S(=O)(=O)c2cccnc2)C1 (stereo not drawn),4%,4%,14%[10 µM],-11%,25,32µM*
CCCN1C(=O)C(O)(CC(=O)c2cccc(OC)c2)c2ccccc21 (stereo not drawn),5%,4.5µM*,-10%,-23%,-2,-5%
COc1ccc(OCCCC(=O)Nc2cc([N+](=O)[O-])ccc2C)cc1,1%,-8%,-60%[10 µM],-7%,22,-17%
CC1=NN(c2ccccc2)C(=O)C1c1ccccc1 (stereo not drawn),-3%,16%,16%[0.074 µM],0%,-91*,27%
COc1cccc(NC(=O)NC2CCCc3ccccc32)c1 (stereo not drawn),20%,u,-13%[10 µM],x,x,3%[9.22 µM]
CCC1CCCCN1S(=O)(=O)c1ccc(NC(=O)c2cccs2)cc1 (stereo not drawn),-4%,15%,32%[10 µM],-12%,-100*,-22%
O=C(O)c1cc(O)c2c(c1)[C@H]([C@H]1c3cc(C(=O)O)cc(O)c3C(=O)c3c(O[C@@H]4OC(CO)C(O)C(O)C4O)cccc31)c1cccc(O[C@@H]3OC(CO)C(O)C(O)C3O)c1C2=O (stereo partly drawn),x,-10%,-76%,7.9µM*,x,9%
Cc1cc2cc(CNC(=O)CCC(=O)O)ccc2[nH]1,0%,28µM*,-16%,-9%,u,9%
Cc1noc(C)c1-c1nc(N2CCNCC2)c2ccccc2n1,x,6%,8%,-6%,x,x
